In ChEMBL document CHEMBL1961873, “Compounds: GSK PKIS; Assays: Nanosyn kinase panel” (2012) one finds inhibition data, which are given here for 2 compounds.

Experiment [1] deals with T1, Inhibitor of nuclear factor kappa-B kinase subunit epsilon (Homo sapiens) (UniProt Q14164).
T1 sequence (whole entry): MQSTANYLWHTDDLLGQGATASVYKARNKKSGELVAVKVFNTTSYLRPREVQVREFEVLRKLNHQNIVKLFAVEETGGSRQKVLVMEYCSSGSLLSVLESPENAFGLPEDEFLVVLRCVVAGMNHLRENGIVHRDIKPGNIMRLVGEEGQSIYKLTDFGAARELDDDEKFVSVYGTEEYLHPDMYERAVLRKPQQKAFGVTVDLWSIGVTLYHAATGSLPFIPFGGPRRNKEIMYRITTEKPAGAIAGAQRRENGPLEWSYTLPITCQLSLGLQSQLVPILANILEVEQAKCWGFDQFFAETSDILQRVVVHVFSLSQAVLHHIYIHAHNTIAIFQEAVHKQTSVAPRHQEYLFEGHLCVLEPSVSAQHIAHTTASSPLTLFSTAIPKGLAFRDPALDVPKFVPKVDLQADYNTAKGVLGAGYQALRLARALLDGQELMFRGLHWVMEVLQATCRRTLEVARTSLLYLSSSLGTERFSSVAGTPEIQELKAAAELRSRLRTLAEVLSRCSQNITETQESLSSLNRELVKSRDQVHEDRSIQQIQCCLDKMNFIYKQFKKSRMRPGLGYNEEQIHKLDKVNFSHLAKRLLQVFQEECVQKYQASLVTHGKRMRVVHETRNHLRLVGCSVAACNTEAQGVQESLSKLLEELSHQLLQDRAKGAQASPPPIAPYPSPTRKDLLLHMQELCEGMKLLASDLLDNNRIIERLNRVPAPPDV
The settings on record: at 1 µM.

Experiment [2] deals with T2, Serine/threonine-protein kinase Nek1 (Homo sapiens) (UniProt Q96PY6).
T2 sequence (whole entry): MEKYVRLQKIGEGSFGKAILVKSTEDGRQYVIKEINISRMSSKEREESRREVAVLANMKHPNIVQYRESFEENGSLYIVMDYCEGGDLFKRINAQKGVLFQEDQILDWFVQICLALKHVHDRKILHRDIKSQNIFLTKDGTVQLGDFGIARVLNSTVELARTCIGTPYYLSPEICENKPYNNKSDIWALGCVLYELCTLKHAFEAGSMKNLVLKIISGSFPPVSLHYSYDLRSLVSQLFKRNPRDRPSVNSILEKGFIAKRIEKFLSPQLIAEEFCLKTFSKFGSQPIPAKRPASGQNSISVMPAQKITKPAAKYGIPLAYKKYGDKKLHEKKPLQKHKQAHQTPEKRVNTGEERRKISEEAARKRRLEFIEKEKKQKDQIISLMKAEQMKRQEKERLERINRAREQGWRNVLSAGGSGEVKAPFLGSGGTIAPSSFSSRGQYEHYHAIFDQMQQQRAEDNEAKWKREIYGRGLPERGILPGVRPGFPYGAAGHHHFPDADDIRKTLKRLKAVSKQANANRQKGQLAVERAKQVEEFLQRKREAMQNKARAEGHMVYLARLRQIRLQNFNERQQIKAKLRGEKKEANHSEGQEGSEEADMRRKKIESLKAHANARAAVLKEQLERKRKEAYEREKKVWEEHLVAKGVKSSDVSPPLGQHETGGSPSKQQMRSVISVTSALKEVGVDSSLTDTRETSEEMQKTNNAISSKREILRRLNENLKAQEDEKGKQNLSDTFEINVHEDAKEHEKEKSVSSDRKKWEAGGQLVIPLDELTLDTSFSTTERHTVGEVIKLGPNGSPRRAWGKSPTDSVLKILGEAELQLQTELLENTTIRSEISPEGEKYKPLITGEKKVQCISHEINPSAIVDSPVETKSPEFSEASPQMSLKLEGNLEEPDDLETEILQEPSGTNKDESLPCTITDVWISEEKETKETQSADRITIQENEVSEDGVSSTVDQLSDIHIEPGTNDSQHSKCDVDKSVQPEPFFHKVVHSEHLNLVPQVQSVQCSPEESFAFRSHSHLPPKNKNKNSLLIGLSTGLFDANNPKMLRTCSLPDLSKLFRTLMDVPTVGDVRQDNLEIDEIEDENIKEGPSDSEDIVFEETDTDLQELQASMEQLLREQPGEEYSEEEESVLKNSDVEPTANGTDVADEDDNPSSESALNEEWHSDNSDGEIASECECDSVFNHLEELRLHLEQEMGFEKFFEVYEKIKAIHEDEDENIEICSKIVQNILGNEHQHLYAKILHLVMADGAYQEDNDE
The settings on record: at 0.1 µM.

In experiment [3] the target is T2, Serine/threonine-protein kinase Nek1 (Homo sapiens). The settings on record: at 1 µM.
In experiment [4] the target is T3, Serine/threonine-protein kinase Nek2 (Homo sapiens) (UniProt P51955).
T3 sequence (whole entry): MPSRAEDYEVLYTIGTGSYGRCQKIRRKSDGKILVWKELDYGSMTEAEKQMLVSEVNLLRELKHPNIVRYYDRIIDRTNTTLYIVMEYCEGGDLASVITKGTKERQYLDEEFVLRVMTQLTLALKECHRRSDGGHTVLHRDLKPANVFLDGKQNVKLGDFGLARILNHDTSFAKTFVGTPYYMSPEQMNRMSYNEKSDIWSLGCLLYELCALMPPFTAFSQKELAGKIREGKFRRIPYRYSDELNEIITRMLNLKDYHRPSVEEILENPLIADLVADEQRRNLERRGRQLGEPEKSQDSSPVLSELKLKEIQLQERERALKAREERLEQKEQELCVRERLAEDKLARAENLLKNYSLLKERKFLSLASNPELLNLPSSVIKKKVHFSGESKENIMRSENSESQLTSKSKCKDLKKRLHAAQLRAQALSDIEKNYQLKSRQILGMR
To be noted: at 0.1 µM.

In experiment [5] the target is T3, Serine/threonine-protein kinase Nek2 (Homo sapiens). The settings on record: at 1 µM.
Experiment [6] concerns the target Serine/threonine-protein kinase Nek6 (Homo sapiens) (UniProt Q9HC98). To be noted: at 0.1 µM.
Experiment [7] shares this target. To be noted: at 1 µM.
Experiment [8] deals with Serine/threonine-protein kinase Nek7 (Homo sapiens) (UniProt Q8TDX7). The settings on record: at 0.1 µM.
Sequence of Serine/threonine-protein kinase Nek7 (Homo sapiens) (Q8TDX7 whole entry, looked up): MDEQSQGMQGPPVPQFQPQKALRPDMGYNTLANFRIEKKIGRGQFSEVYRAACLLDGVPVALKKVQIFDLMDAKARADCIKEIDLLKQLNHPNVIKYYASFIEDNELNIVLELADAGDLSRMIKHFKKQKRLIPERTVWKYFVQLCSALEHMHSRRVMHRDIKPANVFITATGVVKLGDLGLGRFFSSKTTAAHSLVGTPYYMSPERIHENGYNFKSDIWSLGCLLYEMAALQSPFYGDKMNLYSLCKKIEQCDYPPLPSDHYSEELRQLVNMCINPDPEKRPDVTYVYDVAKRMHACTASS
The target is the same in experiment [9]. The settings on record: at 1 µM.
Experiment [10] concerns the target T4, Serine/threonine-protein kinase Nek9 (Homo sapiens) (UniProt Q8TD19).
T4 sequence (whole entry): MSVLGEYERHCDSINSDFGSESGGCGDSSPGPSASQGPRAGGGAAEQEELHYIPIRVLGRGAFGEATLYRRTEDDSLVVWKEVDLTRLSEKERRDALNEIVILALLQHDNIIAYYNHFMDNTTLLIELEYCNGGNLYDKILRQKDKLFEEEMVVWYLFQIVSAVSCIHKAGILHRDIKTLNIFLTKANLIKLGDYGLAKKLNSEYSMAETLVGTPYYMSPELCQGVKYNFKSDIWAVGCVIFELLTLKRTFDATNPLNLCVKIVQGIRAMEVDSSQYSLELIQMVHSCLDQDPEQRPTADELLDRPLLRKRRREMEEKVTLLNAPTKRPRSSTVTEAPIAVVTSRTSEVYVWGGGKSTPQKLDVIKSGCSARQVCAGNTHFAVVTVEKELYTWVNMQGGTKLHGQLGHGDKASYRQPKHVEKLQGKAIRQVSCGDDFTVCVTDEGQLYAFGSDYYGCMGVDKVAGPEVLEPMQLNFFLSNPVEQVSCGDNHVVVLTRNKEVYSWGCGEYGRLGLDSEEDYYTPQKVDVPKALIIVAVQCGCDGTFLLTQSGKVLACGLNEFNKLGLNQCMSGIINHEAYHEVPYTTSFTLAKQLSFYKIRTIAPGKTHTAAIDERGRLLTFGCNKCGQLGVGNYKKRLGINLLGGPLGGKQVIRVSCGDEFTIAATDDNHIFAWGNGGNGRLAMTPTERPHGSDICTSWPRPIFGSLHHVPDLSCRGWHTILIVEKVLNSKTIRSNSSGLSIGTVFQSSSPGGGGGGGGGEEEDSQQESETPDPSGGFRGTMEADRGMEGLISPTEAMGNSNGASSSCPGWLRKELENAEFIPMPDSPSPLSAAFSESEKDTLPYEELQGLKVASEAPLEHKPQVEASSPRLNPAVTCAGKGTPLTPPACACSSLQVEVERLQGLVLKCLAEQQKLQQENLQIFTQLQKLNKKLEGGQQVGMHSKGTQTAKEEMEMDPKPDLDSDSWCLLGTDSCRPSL
To be noted: at 0.1 µM.

The target of experiment [11] is T4, Serine/threonine-protein kinase Nek9 (Homo sapiens). To be noted: at 1 µM.
The target of experiment [12] is Serine/threonine-protein kinase PLK1 (Homo sapiens) (UniProt P53350). To be noted: at 0.1 µM.
Sequence of Serine/threonine-protein kinase PLK1 (Homo sapiens) (P53350 whole entry): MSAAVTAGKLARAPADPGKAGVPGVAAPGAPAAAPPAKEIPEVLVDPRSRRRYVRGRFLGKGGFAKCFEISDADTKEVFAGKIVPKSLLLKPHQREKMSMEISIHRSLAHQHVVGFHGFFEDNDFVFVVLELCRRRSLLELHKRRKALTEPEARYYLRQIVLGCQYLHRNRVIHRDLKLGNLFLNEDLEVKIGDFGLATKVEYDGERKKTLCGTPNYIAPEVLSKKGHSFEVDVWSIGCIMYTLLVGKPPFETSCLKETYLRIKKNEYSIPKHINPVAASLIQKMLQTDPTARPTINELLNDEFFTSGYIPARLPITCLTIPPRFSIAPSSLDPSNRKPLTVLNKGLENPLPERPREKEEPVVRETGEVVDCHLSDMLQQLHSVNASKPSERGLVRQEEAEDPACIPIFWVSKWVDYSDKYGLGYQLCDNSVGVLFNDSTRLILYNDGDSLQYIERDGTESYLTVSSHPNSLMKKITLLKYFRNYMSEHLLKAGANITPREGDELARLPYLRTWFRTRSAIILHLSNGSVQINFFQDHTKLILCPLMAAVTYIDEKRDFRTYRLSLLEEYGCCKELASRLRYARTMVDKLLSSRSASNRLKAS
Experiment [13] shares this target. To be noted: at 1 µM.
Experiment [14] deals with T5, Dual specificity protein kinase TTK (Homo sapiens) (UniProt P33981).
T5 sequence (whole entry): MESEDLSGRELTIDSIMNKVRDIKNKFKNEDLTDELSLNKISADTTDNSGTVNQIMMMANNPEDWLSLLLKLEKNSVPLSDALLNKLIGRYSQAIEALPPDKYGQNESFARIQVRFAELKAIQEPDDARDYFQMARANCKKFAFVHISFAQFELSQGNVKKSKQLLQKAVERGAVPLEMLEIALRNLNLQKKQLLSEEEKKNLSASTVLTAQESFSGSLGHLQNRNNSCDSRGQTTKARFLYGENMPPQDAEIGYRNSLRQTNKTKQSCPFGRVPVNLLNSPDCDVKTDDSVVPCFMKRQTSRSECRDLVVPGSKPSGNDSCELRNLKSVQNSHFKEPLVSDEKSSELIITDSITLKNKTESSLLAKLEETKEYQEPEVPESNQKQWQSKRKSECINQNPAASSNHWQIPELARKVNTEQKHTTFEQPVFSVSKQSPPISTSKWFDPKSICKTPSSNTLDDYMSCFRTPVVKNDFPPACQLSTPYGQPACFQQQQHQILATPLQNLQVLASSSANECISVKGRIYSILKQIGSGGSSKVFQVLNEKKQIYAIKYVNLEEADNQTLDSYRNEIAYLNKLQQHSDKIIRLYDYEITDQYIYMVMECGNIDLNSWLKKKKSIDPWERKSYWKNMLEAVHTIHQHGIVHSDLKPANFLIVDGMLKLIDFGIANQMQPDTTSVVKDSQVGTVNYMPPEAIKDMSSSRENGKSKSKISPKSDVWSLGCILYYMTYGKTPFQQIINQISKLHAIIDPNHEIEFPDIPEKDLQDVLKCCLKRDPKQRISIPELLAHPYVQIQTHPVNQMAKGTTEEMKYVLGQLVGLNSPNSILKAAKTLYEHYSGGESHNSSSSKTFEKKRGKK
The settings on record: at 0.1 µM.

For experiment [15], the system named is T6, Receptor-type tyrosine-protein kinase FLT3 (Homo sapiens), P36888 [D835Y].
T6 sequence (whole entry): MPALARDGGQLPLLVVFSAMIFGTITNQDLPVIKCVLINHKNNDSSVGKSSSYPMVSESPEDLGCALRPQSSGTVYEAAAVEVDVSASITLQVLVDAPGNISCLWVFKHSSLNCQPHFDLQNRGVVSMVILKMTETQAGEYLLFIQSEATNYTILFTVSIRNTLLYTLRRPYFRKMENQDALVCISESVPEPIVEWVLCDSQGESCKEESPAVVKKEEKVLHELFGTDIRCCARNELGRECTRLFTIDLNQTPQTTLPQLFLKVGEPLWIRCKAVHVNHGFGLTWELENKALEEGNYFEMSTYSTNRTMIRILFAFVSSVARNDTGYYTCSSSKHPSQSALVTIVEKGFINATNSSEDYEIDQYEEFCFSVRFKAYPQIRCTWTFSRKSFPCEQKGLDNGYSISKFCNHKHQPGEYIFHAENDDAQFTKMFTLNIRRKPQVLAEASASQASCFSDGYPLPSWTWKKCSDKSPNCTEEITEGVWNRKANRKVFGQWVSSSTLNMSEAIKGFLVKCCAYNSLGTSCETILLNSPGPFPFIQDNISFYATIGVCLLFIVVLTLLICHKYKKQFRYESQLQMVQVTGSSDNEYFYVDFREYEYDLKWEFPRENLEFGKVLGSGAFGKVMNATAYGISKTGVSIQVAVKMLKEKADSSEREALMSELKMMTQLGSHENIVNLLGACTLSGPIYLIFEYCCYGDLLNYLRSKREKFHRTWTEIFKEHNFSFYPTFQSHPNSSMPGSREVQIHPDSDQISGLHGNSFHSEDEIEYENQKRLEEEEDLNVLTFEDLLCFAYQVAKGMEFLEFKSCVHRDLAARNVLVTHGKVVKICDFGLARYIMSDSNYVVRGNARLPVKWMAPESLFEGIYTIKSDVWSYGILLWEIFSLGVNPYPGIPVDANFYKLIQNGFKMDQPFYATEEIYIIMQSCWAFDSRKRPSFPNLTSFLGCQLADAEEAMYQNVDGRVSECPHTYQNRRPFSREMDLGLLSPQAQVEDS
The settings on record: at 1 µM.

Experiment [16] concerns the target Vascular endothelial growth factor receptor 3 (Homo sapiens) (UniProt P35916). To be noted: at 0.1 µM.
For experiment [17] the target is unchanged. To be noted: at 1 µM.
Experiment [18] concerns the target Macrophage colony-stimulating factor 1 receptor (Homo sapiens) (UniProt P07333). The settings on record: at 0.1 µM.
Experiment [19] has the same target. To be noted: at 1 µM.
Experiment [20] has as its target Tyrosine-protein kinase Fyn (Homo sapiens) (UniProt P06241). The settings on record: at 0.1 µM.

Sequence of Macrophage colony-stimulating factor 1 receptor (Homo sapiens) (P07333 whole entry): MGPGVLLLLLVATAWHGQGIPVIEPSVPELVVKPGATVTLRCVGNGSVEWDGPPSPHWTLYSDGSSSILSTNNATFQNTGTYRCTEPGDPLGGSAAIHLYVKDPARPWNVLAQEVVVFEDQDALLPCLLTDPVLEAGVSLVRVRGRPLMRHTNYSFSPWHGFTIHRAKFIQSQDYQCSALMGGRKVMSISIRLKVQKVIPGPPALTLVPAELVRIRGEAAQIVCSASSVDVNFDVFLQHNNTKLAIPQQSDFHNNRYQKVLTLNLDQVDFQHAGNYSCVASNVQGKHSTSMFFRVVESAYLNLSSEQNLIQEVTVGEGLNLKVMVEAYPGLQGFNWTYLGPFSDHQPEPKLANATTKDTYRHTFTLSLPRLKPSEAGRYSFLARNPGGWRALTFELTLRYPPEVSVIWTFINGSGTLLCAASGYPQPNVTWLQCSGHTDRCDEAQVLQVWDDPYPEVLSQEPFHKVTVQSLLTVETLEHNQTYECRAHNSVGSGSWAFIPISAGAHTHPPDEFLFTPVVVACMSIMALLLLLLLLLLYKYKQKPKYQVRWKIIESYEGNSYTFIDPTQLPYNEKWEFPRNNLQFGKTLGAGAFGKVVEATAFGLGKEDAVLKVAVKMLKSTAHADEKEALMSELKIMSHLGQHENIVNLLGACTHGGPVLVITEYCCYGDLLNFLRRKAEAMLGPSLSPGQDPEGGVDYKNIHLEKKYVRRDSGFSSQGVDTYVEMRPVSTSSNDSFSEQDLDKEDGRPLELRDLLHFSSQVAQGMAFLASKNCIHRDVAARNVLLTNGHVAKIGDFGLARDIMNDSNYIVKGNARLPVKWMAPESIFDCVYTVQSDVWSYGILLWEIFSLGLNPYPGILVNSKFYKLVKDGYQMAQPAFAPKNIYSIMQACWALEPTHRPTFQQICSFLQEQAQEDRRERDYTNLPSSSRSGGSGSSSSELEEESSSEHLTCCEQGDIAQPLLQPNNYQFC
Sequence of Serine/threonine-protein kinase Nek6 (Homo sapiens) (Q9HC98 whole entry): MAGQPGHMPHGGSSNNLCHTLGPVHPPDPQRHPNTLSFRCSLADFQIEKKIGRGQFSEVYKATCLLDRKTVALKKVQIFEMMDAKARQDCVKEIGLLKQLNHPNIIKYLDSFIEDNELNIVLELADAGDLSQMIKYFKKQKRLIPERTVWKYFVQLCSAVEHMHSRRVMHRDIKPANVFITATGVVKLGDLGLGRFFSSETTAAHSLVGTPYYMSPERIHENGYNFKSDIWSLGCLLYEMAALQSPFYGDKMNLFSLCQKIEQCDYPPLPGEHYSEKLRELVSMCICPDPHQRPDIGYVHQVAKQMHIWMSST
Sequence of Vascular endothelial growth factor receptor 3 (Homo sapiens) (P35916 whole entry): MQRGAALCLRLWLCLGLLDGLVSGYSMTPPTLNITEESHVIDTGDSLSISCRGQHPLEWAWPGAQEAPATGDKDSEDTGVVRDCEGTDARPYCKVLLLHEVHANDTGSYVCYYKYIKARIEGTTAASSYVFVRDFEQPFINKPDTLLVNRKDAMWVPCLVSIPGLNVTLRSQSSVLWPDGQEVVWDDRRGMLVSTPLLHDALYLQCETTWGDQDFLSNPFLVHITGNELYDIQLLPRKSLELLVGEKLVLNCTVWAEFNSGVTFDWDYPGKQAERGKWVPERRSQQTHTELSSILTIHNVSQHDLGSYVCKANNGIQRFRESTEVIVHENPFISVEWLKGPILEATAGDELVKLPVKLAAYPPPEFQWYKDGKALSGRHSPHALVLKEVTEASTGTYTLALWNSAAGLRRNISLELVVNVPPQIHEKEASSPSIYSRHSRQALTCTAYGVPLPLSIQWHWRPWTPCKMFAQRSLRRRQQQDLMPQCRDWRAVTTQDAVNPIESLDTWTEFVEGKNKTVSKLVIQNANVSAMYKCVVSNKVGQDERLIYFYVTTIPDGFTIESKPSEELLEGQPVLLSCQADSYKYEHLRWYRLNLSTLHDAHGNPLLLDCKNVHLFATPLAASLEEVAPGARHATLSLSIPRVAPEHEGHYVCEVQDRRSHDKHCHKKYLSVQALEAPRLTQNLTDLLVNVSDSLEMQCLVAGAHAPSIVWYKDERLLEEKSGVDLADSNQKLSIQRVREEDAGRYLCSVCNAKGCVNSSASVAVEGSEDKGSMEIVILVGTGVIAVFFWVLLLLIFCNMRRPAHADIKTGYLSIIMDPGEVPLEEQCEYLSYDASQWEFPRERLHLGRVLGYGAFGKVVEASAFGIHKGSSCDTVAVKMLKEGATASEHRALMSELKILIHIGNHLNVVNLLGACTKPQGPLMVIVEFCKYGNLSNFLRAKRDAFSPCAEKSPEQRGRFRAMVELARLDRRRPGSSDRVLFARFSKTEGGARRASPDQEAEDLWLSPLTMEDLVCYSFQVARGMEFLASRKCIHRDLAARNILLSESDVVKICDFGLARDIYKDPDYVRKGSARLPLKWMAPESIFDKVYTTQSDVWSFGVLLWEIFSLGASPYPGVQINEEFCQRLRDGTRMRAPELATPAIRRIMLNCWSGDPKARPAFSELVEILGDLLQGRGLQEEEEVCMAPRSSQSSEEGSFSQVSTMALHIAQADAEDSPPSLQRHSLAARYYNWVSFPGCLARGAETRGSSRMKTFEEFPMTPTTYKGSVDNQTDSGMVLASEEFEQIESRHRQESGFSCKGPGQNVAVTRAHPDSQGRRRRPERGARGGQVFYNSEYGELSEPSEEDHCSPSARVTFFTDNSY
Sequence of Tyrosine-protein kinase Fyn (Homo sapiens) (P06241 2-537 limits assumed): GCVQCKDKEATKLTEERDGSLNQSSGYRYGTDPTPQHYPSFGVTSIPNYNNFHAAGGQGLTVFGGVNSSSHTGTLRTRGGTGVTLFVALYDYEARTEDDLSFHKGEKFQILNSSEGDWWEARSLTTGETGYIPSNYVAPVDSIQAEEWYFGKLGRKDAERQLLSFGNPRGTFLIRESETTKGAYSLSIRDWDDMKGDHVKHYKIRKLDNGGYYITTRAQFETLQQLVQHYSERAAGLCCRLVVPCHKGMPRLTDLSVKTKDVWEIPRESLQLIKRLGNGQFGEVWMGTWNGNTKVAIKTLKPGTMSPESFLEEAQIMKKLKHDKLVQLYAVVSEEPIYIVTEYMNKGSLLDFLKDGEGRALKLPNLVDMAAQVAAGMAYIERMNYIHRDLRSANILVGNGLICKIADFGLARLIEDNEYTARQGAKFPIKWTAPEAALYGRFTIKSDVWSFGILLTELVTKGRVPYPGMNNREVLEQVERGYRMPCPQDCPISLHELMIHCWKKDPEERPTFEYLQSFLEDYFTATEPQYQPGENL

Take `Cc1ccc(C(=O)NC2CC2)cc1-c1ccc2[nH]ncc2c1`: the inhibition was -3.47% in [1]; -0.31% in experiment [2]; 1.87% in experiment [3]; -2.19% in experiment [4]; 0.98% in experiment [5]; -3.09% in experiment [6]. The inhibition in experiment [7] was -3.72%; in experiment [8] it was -7.62%; in [9] it was -4.5%; in experiment [10], 0.32%; in experiment [11] it was -2.78%; in [12], -2.55%. Besides, the inhibition is -0.76% in [13]; -7.32% in experiment [14]; 3.33% in experiment [15]; -0.16% in experiment [16]; 1.13% in experiment [17]; -5.43% in experiment [18]. In addition, the inhibition in [19] was 4.56%; in [20] it was -0.87%.
On to `COC(=O)c1cncc(/C=C/c2c(C)cc(O)cc2C)c1`, for which the inhibition in [1] was 8.63%; in [2], 1.51%; in experiment [3] it was 3.23%; in experiment [4] it was 4.54%; in experiment [5], 3.91%; in experiment [6], 0.94%. The inhibition in [7] was found to be 4.21%; in [8] it was 2.47%; in experiment [9], 1.56%; in experiment [10], 2.09%; in experiment [11] it was 3.89%; in experiment [12] it was 1.89%. Further, the inhibition in [13] was 1.85%; in experiment [14], 6.05%; in [15], 1.33%; in experiment [16], 4.3%; in [17] it was 2.63%; in experiment [18] it was 6.96%. In addition, the inhibition was determined as 37.7% in experiment [19] and 3.73% in experiment [20].
